Test results taken from PubChem BioAssay (NCI).
Compounds without any hit were thinned out: in the full panel of roughly 79,000, 15% have a hit. Active and inactive are the calls of the source. Cut-off read from the data, not from the text of the source: active = growth inhibition above about 70%; inactive = the rest.

Assay: NCI Yeast Anticancer Drug Screen. Data for the wt1 strain (AID 149);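 note: 0% = growth of vehicle-treated wt1 cultures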
Conditions: S. cerevisiae wt1 strain (SPY 50644) growth inhibition, hits give high values
Method: Growth inhibition of yeast strains with defined genetic alterations is measured as a screen for potential anti-cancer activity. Selected strains with alterations in DNA damage repair or cell cycle control were exposed to compounds and growth inhibition was measured relative to vehicle treated controls. The strain used in this assay is wt1

Measured: growth inhibition

Oc1ccc(C2(c3ccc(O)cc3)CCCC2)cc1
active: at 33.0 µM 98% | at 100.0 µM 98%
inactive: at 1.2 µM -41% | at 3.7 µM -21% | at 11.0 µM 10%

CC(C)(N=Nc1ccc(Cl)cc1)[N+](=O)[O-]
inactive: at 1.2 µM 10% | at 3.7 µM 12% | at 11.0 µM 68%
active: at 33.0 µM 98% | at 100.0 µM 98%

Cc1cccc(/C=N/NC(=S)NC2CCCCC2)n1
inactive: at 1.2 µM -7% | at 3.7 µM -6% | at 11.0 µM -4% | at 33.0 µM 10% | at 100.0 µM 6%

CC(C(=O)N1C(=O)N(C(=O)C(C)C(O)c2ccccc2)C2CCCCC21)C(O)c1ccccc1 (stereo not given)
inactive: at 1.2 µM 2% | at 3.7 µM -1% | at 11.0 µM 7% | at 33.0 µM 3% | at 100.0 µM 12%

CC1(C)C(O)OC(O)C1(C)C (stereo not given)
inactive: at 1.2 µM 0% | at 3.7 µM 0% | at 11.0 µM 4% | at 33.0 µM 2% | at 100.0 µM 8%

CCC1(O)C(=O)OCc2c1cc1n(c2=O)Cc2cc3c(N)cccc3nc2-1 (stereo not given)
inactive: at 1.2 µM -22% | at 3.7 µM -14% | at 11.0 µM -26% | at 33.0 µM -24% | at 100.0 µM -16%

O=C(NNc1ccccc1)C(CCCCNS(=O)(=O)Cc1ccccc1)NS(=O)(=O)Cc1ccccc1 (stereo not given)
inactive: at 1.2 µM 4% | at 3.7 µM 9% | at 11.0 µM 26% | at 33.0 µM 44% | at 100.0 µM 54%

CN(C)CCNCCCNc1c2ccccc2nc2cccc([N+](=O)[O-])c12
inactive: at 1.2 µM -14% | at 3.7 µM 9% | at 11.0 µM 11% | at 33.0 µM 20% | at 100.0 µM 50%
